Several values for one entry are separate records, joined by “and”; a condition that tells them apart may be missing. Equal values may be shown once. Inconclusive results are not listed. Where a structure was tested more than once in an assay, its records may differ in their call. Activity calls are given as the source filed them. Rule for the calls, unless noted: active = hit-call score of the fitted dose curve at least 0.9, where 1 is the maximum; inconclusive = response in the unintended direction; inactive = score below 0.9.
Experiments:
[1] = target: Agonist Androgen Response Element (ARE), AR (gene 367) (UniProt P10275); assay: OT_AR_ARELUC_AG_1440: Odyssey Thera (OT) 24-hour CHO-K1 Luciferase Assay for Agonist Androgen Response Element (ARE) (AID 2283379)
Chain of Agonist Androgen Response Element (ARE), AR (gene 367) (P10275 whole entry, looked up): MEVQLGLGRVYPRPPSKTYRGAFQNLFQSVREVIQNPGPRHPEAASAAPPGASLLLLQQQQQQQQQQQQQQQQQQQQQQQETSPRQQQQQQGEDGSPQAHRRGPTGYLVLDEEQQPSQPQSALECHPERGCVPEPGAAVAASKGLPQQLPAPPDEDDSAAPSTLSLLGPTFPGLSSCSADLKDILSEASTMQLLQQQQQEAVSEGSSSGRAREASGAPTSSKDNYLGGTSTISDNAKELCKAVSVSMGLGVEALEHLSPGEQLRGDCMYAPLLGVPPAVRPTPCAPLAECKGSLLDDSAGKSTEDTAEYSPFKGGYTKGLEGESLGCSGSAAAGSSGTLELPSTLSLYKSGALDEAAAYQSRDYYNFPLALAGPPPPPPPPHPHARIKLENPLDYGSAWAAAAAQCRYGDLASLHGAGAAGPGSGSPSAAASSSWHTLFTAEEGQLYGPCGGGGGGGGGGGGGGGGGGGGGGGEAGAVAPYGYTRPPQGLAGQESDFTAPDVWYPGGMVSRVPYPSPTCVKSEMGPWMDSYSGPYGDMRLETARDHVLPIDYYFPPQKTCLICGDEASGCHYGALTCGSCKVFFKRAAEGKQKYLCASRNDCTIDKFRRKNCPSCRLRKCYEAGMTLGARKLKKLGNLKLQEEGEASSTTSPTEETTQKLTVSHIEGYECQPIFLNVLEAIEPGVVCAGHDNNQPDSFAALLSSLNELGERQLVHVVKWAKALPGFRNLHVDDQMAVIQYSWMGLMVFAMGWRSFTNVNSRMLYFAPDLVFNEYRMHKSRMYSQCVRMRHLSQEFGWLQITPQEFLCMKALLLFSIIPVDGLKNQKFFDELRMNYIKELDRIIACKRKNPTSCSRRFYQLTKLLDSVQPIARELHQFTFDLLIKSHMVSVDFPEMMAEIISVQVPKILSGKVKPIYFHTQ
In short: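 Gain-of-signal reporter endpoint: cells (CHO-K1, hamster) are treated 24 h, luciferin/ATP reagent added, and luminescence compared with DMSO baseline.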

[2] = target: Estrogen receptor (Homo sapiens) (UniProt P03372); assay: OT_ERa_GFPERaERE_0480: Odyssey Thera (OT) 8-hour HeLa Transcription Induction Assay for Estrogen Receptor (AID 2283381; active = hit-call score of the fitted dose curve at least 0.9, where 1 is the maximum; inactive = score below 0.9)
Chain of Estrogen receptor (Homo sapiens) (P03372 whole entry, looked up): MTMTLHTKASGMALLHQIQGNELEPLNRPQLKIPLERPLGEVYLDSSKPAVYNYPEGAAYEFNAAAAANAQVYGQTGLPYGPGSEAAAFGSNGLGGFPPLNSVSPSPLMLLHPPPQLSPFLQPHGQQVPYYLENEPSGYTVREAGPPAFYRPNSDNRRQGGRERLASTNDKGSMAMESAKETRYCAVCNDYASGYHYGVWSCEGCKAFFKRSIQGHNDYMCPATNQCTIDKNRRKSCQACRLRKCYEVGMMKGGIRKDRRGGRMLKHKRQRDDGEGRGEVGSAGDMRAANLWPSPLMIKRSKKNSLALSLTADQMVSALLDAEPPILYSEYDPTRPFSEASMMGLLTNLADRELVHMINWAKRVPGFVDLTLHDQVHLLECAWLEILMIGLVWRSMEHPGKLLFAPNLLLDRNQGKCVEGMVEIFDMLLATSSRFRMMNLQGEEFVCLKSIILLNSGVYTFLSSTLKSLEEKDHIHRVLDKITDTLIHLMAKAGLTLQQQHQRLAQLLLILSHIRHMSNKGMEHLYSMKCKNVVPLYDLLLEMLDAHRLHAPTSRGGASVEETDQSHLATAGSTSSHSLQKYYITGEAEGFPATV
In short: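 Human cervical HeLa cells were treated for 8 hours, after which ERE-driven GFP induction was measured by fluorescence microscopy; increases over DMSO baseline defined activity.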

[3] = target: Estrogen receptor (Homo sapiens) (UniProt P03372); assay: OT_ERa_GFPERaERE_0120: Odyssey Thera (OT) 2-hour HeLa Transcription Induction Assay for Estrogen Receptor (AID 2283382)
In short: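 Cells (human cervical HeLa) receive compound, incubate 2 hours, then are imaged for fluorescent reporter induction. Images are quantified by high content analysis, and activity is fitted as gain of signal against DMSO.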

[4] = target: Retinoic acid receptor RXR-alpha (Homo sapiens) (UniProt P19793); assay: OT_NURR1_NURR1RXRa_0480: Odyssey Thera (OT) 8-hour HEK293T Protein Complementation Assay for Nurr1/retinoid X receptor (RXR) (AID 2283385)
Chain of Retinoic acid receptor RXR-alpha (Homo sapiens) (P19793 whole entry, looked up, the tested form may be a part): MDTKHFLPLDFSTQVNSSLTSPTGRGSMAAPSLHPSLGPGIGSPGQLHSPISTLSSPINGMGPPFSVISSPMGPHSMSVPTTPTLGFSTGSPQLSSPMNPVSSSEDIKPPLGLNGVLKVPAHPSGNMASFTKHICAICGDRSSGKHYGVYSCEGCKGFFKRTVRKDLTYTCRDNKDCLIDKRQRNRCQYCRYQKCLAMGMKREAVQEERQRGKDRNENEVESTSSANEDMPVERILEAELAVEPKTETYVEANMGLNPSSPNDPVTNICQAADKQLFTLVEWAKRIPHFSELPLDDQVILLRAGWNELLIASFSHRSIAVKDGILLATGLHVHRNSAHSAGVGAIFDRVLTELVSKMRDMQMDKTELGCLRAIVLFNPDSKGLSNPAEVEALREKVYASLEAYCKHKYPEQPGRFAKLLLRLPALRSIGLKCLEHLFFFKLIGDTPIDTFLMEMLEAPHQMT
In short: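 Interaction of bait and prey reconstitutes a functional reporter, whose fluorescence was measured in HEK293T cells dosed with compound for 8 hours. Signal gain relative to DMSO defined the single endpoint.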

[5] = target: Peroxisome proliferator-activated receptor gamma (Homo sapiens) (UniProt P37231); assay: OT_PPARg_PPARgSRC1_0480: Odyssey Thera (OT) 8-hour Protein-Complementation Assay for Peroxisome Proliferator-activated Receptor Gamma / SRC-1 Co-activator (AID 2283387);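 note: nuclear to cytoplasmic split Venus YFP fluorescence ratio reporting PPARg SRC-1 interaction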
Chain of Peroxisome proliferator-activated receptor gamma (Homo sapiens) (P37231 whole entry, looked up, the tested form may be a part): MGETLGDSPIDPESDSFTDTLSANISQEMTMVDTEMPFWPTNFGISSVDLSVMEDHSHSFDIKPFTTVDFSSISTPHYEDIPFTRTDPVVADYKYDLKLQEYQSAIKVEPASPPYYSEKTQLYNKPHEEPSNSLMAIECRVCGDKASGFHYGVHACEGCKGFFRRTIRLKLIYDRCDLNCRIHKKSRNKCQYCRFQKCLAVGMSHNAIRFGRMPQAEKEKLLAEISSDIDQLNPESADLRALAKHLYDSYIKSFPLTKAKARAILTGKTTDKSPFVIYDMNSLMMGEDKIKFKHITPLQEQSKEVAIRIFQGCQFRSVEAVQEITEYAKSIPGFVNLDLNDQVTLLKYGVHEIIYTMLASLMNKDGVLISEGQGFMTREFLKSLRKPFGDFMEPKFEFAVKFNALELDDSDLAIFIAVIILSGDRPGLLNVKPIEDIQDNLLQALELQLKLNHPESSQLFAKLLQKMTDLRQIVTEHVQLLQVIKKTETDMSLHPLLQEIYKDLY
In short: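 Protein-fragment complementation in HEK293T: Venus YFP halves (residues 1-158, 159-239, mutated to IFP1/IFP2) fused to PPARg/SRC-1. 8 h exposure; N/C ratio at 488 nm; DMSO negative control.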

[6] = target: Bile acid receptor (Homo sapiens) (UniProt Q96RI1); assay: OT_FXR_FXRSRC1_1440: Odyssey Thera (OT) 24-hour HEK293T Protein-Complementation Assay for Farnesoid X receptor/SRC-1 Co-activator (AID 2283384)
Chain of Bile acid receptor (Homo sapiens) (Q96RI1 whole entry, looked up, the tested form may be a part): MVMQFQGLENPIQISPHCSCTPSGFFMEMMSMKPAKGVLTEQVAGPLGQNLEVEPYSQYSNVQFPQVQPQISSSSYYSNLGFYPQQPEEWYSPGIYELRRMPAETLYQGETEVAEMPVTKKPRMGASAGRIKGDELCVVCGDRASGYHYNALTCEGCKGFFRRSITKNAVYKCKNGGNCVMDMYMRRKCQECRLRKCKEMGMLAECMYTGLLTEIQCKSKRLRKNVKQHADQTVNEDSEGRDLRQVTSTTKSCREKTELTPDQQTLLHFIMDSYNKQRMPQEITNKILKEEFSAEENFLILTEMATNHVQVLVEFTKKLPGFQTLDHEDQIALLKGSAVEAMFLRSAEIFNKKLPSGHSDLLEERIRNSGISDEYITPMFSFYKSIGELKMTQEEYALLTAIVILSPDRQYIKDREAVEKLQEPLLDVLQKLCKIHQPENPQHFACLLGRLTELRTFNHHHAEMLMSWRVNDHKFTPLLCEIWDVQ
In short: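 Measures ligand-driven FXR–SRC-1 co-activator recruitment in HEK293T via fragment complementation, fluorescence intensity at 24 h. DMSO served as negative control and baseline for gain-of-signal fitting.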

[7] = target: mouse Estrogen Receptor alpha (Era), Esr1 (gene 13982) (UniProt P19785); assay: NVS_NR_mERa: NovaScreen (NVS) Nuclear Receptor Binding Assay for mouse Estrogen Receptor alpha (Era) (AID 2283378);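 note: hit means loss of bound radioligand signal relative to DMSO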
Chain of mouse Estrogen Receptor alpha (Era), Esr1 (gene 13982) (P19785 whole entry, looked up): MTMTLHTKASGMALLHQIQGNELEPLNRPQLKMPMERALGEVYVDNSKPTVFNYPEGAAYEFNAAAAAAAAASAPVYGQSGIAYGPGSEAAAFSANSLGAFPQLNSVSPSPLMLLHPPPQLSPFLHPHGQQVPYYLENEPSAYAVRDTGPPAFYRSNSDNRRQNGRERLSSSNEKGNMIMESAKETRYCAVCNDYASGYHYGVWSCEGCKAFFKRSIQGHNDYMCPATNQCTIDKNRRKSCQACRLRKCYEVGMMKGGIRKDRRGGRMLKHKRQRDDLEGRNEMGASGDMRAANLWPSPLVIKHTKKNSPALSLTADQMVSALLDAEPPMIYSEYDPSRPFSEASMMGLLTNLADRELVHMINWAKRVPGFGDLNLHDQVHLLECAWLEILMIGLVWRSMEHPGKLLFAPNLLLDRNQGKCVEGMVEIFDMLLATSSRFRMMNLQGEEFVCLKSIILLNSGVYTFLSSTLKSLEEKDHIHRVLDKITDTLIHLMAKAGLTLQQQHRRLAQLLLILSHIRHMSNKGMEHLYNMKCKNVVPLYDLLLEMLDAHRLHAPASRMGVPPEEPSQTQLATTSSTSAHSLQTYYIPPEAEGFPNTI
In short: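 Filter scintillation counts of bound radioligand, measured 18 h post-dose, gave the readout; decreased signal relative to DMSO controls indicated displacement from mouse Era. Primary screen ran in duplicate at 25 uM; active chemicals were retested across concentrations.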

[8] = target: Retinoic acid receptor RXR-alpha (Homo sapiens) (UniProt P19793); assay: OT_NURR1_NURR1RXRa_1440: Odyssey Thera (OT) 24-hour HEK293T Protein Complementation Assay for Nurr1/retinoid X receptor (RXR) (AID 2283386)
In short: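 Steps: fragment-tagged Nurr1 and RXRα expressed in HEK293T; compounds added; after 24 h, complemented reporter quantified by fluorescence intensity; signal increase over DMSO fitted as the single endpoint.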

[9] = target: Bile acid receptor (Homo sapiens) (UniProt Q96RI1); assay: OT_FXR_FXRSRC1_0480: Odyssey Thera (OT) 8-hour HEK293T Protein-Complementation Assay for Farnesoid X receptor/SRC-1 Co-activator (AID 2283383)
In short: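 PCA, HEK293T, 8 h compound exposure; FXR–SRC-1 binding reconstitutes split reporter; fluorescence intensity; positive-direction fit vs DMSO.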

[10] = target: human Norepinephrine Transporter (NET), SLC6A2 (gene 6530) (UniProt P23975); assay: NVS_TR_hNET: NovaScreen (NVS) Transporter Assay for human Norepinephrine Transporter (NET) (AID 2283377);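 note: cell-free membrane protein extracted from CHO cells expressing human NET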;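 for AC50: displacement of radioligand from human NET seen as loss of scintillation signal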
Chain of human Norepinephrine Transporter (NET), SLC6A2 (gene 6530) (P23975 whole entry, looked up): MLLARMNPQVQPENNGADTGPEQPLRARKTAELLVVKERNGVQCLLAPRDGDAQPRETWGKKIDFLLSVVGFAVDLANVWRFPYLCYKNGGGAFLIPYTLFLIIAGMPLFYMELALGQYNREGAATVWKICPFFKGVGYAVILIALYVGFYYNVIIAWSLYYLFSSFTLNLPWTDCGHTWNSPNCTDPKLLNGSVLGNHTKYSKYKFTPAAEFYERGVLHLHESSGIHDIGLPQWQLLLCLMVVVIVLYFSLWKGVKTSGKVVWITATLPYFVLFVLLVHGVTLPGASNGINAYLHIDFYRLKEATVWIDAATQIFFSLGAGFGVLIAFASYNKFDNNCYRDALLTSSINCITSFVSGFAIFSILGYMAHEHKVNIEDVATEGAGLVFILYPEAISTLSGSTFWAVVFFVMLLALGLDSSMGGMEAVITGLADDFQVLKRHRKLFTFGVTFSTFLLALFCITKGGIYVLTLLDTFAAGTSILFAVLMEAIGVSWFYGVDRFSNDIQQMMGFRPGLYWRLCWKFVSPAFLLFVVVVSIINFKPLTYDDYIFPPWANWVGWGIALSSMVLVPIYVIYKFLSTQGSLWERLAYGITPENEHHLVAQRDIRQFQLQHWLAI
In short: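 CHO cell extracts expressing the transporter; tritiated or iodinated tracer displaced competitively; filtration plus scintillation readout at 1 h. Single-point duplicates at 25 uM, concentration series for follow-up; activity = signal drop relative to DMSO.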

Measured: AC50

CO/C=C(/C(=O)OC)c1ccccc1Oc1cc(Oc2ccccc2C#N)ncn1
inactive: [1] | [2] | [3] | [4] | [5]

O=C(Nc1ccccc1)Nc1ccnc(Cl)c1
inactive: [1] | [2] | [3] | [6] | [5]

CCNc1nc(Cl)nc(NC(C)C)n1
active: [7] 6.81 µM | [3] 3.42 µM
inactive: [7] | [2] | [3] | [4] | [8] | [5]

COC(=O)c1ccccc1C(=O)OC
inactive: [7] | [2] | [3] | [9] | [6] | [4] | [8] | [5]

CC1=C(C(=O)Nc2ccccc2)SCCO1
inactive: [1] | [2] | [3] | [9] | [6] | [4] | [8] | [5]
active: [10] 11.6 µM

Cc1cc(Cl)ccc1OCC(=O)O
inactive: [1] | [2] | [3] | [4] | [8] | [5]
active: [1] 24 µM

CCCC1COC(Cn2cncn2)(c2ccc(Cl)cc2Cl)O1 (configuration not stated)
inactive: [1] | [2] | [3] | [9] | [5]

CCCCOC(=O)c1ccccc1C(=O)OCCCC
inactive: [7] | [4] | [8] | [5]
active: [7] 25 µM | [2] 34.7 µM and 31.9 µM and 23.8 µM | [3] 30.6 µM and 20.8 µM and 24.9 µM

CCOC(=O)CC(SP(=S)(OC)OC)C(=O)OCC (configuration not stated)
inactive: [1] | [2] | [3] | [5]

CCCCNC(=O)OCC#CI
inactive: [7] | [5]
active: [10] 9.04 µM and 9.55 µM | [2] 86.8 µM | [3] 12.1 µM | [4] 11.4 µM | [8] 11.7 µM

CN(C)C(=S)SSC(=S)N(C)C
active: [2] 83.4 µM | [3] 90.7 µM
inactive: [1] | [9] | [5]

N#Cc1nn(-c2c(Cl)cc(C(F)(F)F)cc2Cl)c(N)c1S(=O)C(F)(F)F (configuration not stated)
inactive: [1] | [2] | [3] | [4] | [8] | [5]
active: [9] 35 µM | [6] 33 µM

C=CC1(C)OC(=O)N(c2cc(Cl)cc(Cl)c2)C1=O (configuration not stated)
inactive: [7] | [2] | [3] | [9] | [6] | [4] | [8] | [5]
active: [7] 10.1 µM | [3] 50 µM | [6] 34.2 µM

CC1COC(Cn2cncn2)(c2ccc(Oc3ccc(Cl)cc3)cc2Cl)O1 (configuration not stated)
inactive: [2] | [3] | [5]
active: [10] 12 µM | [9] 11.2 µM | [4] 11.4 µM

CON(C)C(=O)Nc1ccc(Cl)c(Cl)c1
inactive: [10] | [7] | [2] | [3] | [4] | [8] | [5]
active: [10] 25 µM

C=CCC1=C(C)C(OC(=O)C2C(C=C(C)C)C2(C)C)CC1=O (configuration not stated)
active: [9] 14.9 µM | [6] 75 µM | [4] 31.2 µM and 33.1 µM | [8] 84.5 µM and 83.5 µM
inactive: [10] | [7] | [2] | [3] | [4] | [8] | [5]

N#CC(CCc1ccc(Cl)cc1)(Cn1cncn1)c1ccccc1 (configuration not stated)
inactive: [1] | [2] | [3] | [5]

CC(C)Oc1cc(-n2nc(C(C)(C)C)oc2=O)c(Cl)cc1Cl
active: [9] 29.5 µM | [6] 58.7 µM | [4] 50 µM | [8] 74.7 µM
inactive: [1] | [2] | [3] | [4] | [8] | [5]

C=CCC1=C(C)[C@@H](OC(=O)[C@@H]2[C@@H](C=C(C)C)C2(C)C)CC1=O
inactive: [2] | [3] | [4] | [8] | [5]
active: [9] 16.6 µM | [6] 50 µM | [4] 31.5 µM | [8] 80.6 µM

Oc1ccccc1-c1ccccc1
active: [10] 15 µM
inactive: [2] | [3] | [4] | [8] | [5]

CCCCNC(=O)n1c(NC(=O)OC)nc2ccccc21
inactive: [1] | [2] | [3] | [9] | [6] | [5]

Cc1ccc(-c2c(Cl)nc(C#N)n2S(=O)(=O)N(C)C)cc1
inactive: [1] | [2] | [3] | [9] | [6] | [4] | [8] | [5]

COc1ccc(C(c2ccc(OC)cc2)C(Cl)(Cl)Cl)cc1
inactive: [10] | [4] | [8] | [5]
active: [7] 3.48 µM | [2] 3.09 µM and 3.24 µM and 3.47 µM | [3] 2.7 µM and 2.88 µM and 2.66 µM | [9] 32.1 µM and 35 µM and 27 µM | [6] 30.4 µM and 35.6 µM and 28.4 µM | [4] 66 µM

— PubChem BioAssay (EPA / NIEHS)
